The whole screen tested about 53,000 sequences, of which about 3,700 (7%) were called active.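 The calls were made as follows: active = gene knockdowns whose robust z-score for IL-1 alpha signal is at least 2 or at most -2, so actives lie on both sides; inactive = the rest.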 Many of the other results were omitted from the sample, so actives are more common in it than they were.

This assay can be described thus: Components of the Cytosolic LPS Sensing Pathway: Gene Identification via Genome-wide siRNA Screen.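 Also: robust z of the log signal after scaling to non-targeting control siRNA wells of the plate.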 As to conditions: RAW264.7 macrophages, IL-1a HTRF, actives lie on both sides, screened at 100 nM (by protocol), cells primed 5 h with Pam3CSK4 first. In short, it runs like this: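 Mouse macrophage line RAW264.7 is transfected with siRNA (100 nM final), grown 48h, primed with TLR ligand Pam3CSK4 5 h and given intracellular LipidA 24 h. IL-1a in supernatant is read by HTRF and viability by luminescence.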
A general note: In TR-FRET formats the signal depends on donor and acceptor labels being close together.
In the case of GGUGGUUCUCAGCUGUGUATT against Arhgef18, the z-score was -1.08 (inactive).
With GACUCCCAGCUGGCUAUGATT against Ifna9 the figure was 0.583 (inactive); with CGCGACAGAAUCAGUACAATT against Hnf4g, 2.17 (active).
In the case of GCUGGUGUGUAACAUCAAUTT against Fut8 it was 0.246 (inactive); in that of GCUCCUCCAUCAGUUAGAUTT against Ube2v2, -1.06 (inactive); in that of CGACUGGAUACCAAAUUACTT against Mtrex, -1.21 (inactive).
GCUCGAAGAAAGGCCCUGATT against B430306N03Rik: the z-score is -0.509 (inactive).
Regarding GGGAAUUUGGGCAUGAUCATT against Olfr44, the z-score was -2.02 (active).
For the sequence GGCCUCUUACAAAGUGAGATT against Supt7l, the z-score is -0.265 (inactive).
With GGAGUUUACUGAGUUUUAGTT against Prkaca the figure was 4.49 (active).
In the case of CGUGUAAACGCAAUUAAAATT against Zfp870 it was 0.272 (inactive); in that of GCGCACAAGCCUUACUAAATT against Zfp560, 0.0854 (inactive); in that of GCUUUUGUUACAUAAUGCUTT against Tmem237, 1.12 (inactive).
With GGUGAUGCUGGAAUCUUCCTT against Svop the figure was 0.216 (inactive).
For the sequence GGAAUGCAAUGACAAAUGATT against Kank3, the z-score was 0.198 (inactive).
With GGUAGAGAUCAUCAAUGCATT against Ggt5 the figure was 0.0858 (inactive).
In the case of GGAGGAAAAGAGACAGCUCTT against Kank2 it was -2.41 (active).
In the case of GGUGAACUUCUUUGGUGCATT against Hsd11b2 it was 0.0519 (inactive); in that of CGUUUGCUCUAAAGCCAGGTT against Smagp, 0.886 (inactive); in that of GGAUAACCUUGAGUAGGUGTT against Olfr906, 0.484 (inactive).
With GCUUUGGUGCACUUGCUUUTT against Akr1c13, the z-score was 2.2 (active).
GGGAGUUCCAAUCAUUCUUTT against 2200002J24Rik: the z-score is 0.667 (inactive).
In the case of GGGCCUCCUUCUCAUCAUUTT against Scarf2 it was 0.9 (inactive).
With GGAGGAGUCUUGAAUCCAGTT against Yod1 the figure was -0.122 (inactive); with GGCAGCUAAACUGUGUUAUTT against Tex11, -1.36 (inactive); with GGCGGACAGAAAUUAUAGATT against Tnpo3, 3.19 (active).
In the case of GGAAAAAGAUAGAACCAGATT against Larp1b it was -0.177 (inactive); in that of GGAAGUCUUAGAAGUAGCCTT against Diaph3, 0.691 (inactive); in that of GGCCUUUGAUGACAUGUACTT against Bpifb1, -0.378 (inactive).
GCCUAUACUAUAGAAUUACTT against Sgsm2: the z-score was 2.2 (active).
As to GGCUUCUUCACUGAAAUUCTT against 1700074P13Rik, the z-score is -1.1 (inactive).
In the case of GCUUUUGUGACUCUGCUGATT against Raver1 it was -1.41 (inactive); in that of “CCCUUAAAGGGUAGCAUUUTT against Ncan”, 0.837 (inactive).
Take GGCCUGCUACUUUUGAUGCTT against Olfr166: the z-score was 0.0524 (inactive).
With GGACUAGUGUGAAAAAGGATT against Nsd1 the figure was -2.87 (active); with CGUGGUCUCGGACACUUUCTT against Hcn2, -0.096 (inactive).
With GGUUGUGAGCUAACAAUGGTT against B430209F14Rik the figure was 1.25 (inactive); with GCUGUGCCCUAAAGACUGGTT against Clec2m, 2.27 (active); with GCAGGUAAGUUAAAUGAUGTT against Ccdc148, 0.961 (inactive).
In the case of GGAUUUUGUUGACAAUGAUTT against Ncaph it was -0.0936 (inactive).
In the case of GCCCUACUAAGUCAAUUAATT against 1700055D18Rik, the z-score is 0.248 (inactive).
For “GCACUUCUACCGGAAAGUUTT against Mad2l1bp”, the z-score is -0.761 (inactive).
With “GCCAGAGUGUCGAAUAUCATT against Dll4” the figure was -0.417 (inactive).
In the case of GCGAUUCCUAGAGCUGAGCTT against Git1 it was -2.5 (active); in that of CCCAGGACGACGACUUUUUTT against Pnmal1, -0.0664 (inactive); in that of GCAGCAAUCAGAUCAUGUATT against Platr26, -0.694 (inactive).
In the case of GCUACUGCAGUAUACAUUGTT against Olfr869 it was 2.21 (active); in that of GCAUAUGCGAACAGUAAAATT against Rab28, -0.182 (inactive).
For the sequence CCAGGAAUCAGUCUAUACUTT against Lrrc15, the z-score was 1.45 (inactive).
With GCUCCACCGAGAAAUUACUTT against Magt1 the figure was 1.63 (inactive); with GGUGCCUUUCUGCUUUUGATT against Spink12, 1.87 (inactive); with GCAGGUACUGCGCUAUUAUTT against Atp13a2, -0.766 (inactive).
With GGAAUGUGCCUAAGUUUGGTT against Ufc1 the figure was 1.08 (inactive); with GCUGACCUUUGUAAGUUAUTT against Ttc17, -0.369 (inactive).
With CCUACUCAAGAAGCUCAGUTT against Hpse the figure was -2.47 (active); with GGAAUUCCUUACCUUCUUATT against Cyp2c65, -0.269 (inactive); with GGACGAUUCCCAGUUUCUGTT against Phf1, 1.25 (inactive).
Regarding GCGAGAUGCCAACAAACUGTT against Pacs1, the z-score is 0.678 (inactive).
With GGAGAAAAAGAGAAGUAUUTT against Skint9 the figure was -0.874 (inactive).
With GGUUUUCAAAGUCCUGAAUTT against Myo3a the figure was -1.96 (inactive); with GCUGGGAUGGUAUCGUUUCTT against Ripk2, 0.559 (inactive); with GCUGGUCAAGGGUCUAGAGTT against Saa3, -2.05 (active).
CGUGCAUCCCUAUAUCCUATT against Panx2: the z-score is 0.343 (inactive).
In the case of GGUUUGAGUGGAAAAUUCATT against Csn1s2b it was 0.904 (inactive).
With GCAGGAUUGAAACAUGUAUTT against Tcl1b3 the figure was -0.298 (inactive); with GCUGGAGACGUAUUUGUCCTT against Olfr294, 2.17 (active); with GGAGCACUUAGAAAUGUCCTT against Olfr342, -0.174 (inactive).
With GCUAUAACCUCACCGAGAATT against Tedc2 the figure was 2.09 (active).
For GCCCGAAAAAGAGAACUGATT against Wbp11, the z-score is 0.056 (inactive).
GGCUCAACGGCUUAGGGAATT against B3gat3: the z-score is 1.42 (inactive).
Turning to GGCACACAAUUUUCACUGATT against Pcdhb9, the z-score is 0.315 (inactive).
With GGUCAUUCGCUUCGAAAAGTT against C1qb the figure was -2.05 (active); with CGAUCAAAAAAAUCGUGUGTT against Cfap97, 0.587 (inactive); with GGGCAAAAUAUGAAAUACATT against Pate6, 2.92 (active).
In the case of CCCUAACAAACCCUAUUAUTT against Kdm6b it was -1.49 (inactive); in that of GCAAUCAUUUCUUCAUCUATT against Olfr148, 0.255 (inactive).
With GGACCAUUCUUGCGUUCGUTT against Cacng7 the figure was 1.66 (inactive); with GAGAAACAACAAUUUGGGATT against Gm20815, 2.07 (active).
In the case of GGACUUAUCAAGCUGGUUUTT against Rps25, the z-score is -1.48 (inactive).
In the case of GCUCGAUAUAAUUUCACACTT against Neto1, the z-score was -0.75 (inactive).
With GCUCAACCCAUUCUUUGAUTT against Cep295nl the figure was 0.407 (inactive); with GGUUCUGACUUGAGAAAACTT against Clba1, 1.41 (inactive).
With GGUGGAAAAUGGUUGGUUUTT against Mfap3 the figure was -0.493 (inactive); with “GCUCGCUAAAGUGAUUAAATT against Gm5533”, 0.867 (inactive).
With GGAUUGUAAUAAUGGAGCCTT against H2-M10.4 the figure was 2.94 (active); with GGCAGUGGCUUGGAUAAAUTT against Amdhd2, -0.609 (inactive); with CGAUUUCACAAAAACAUGATT against Vta1, -0.394 (inactive).
On to GGAAAAUACAGCGCGAAUUTT against Nexn, for which the z-score was 1.4 (inactive).
On to GGCUGAGAAUGCAAGAAUGTT against Krt32, for which the z-score was -0.446 (inactive).
With GGUUCAACAUGAAAAUGAUTT against Lingo2 the figure was -0.251 (inactive); with GCAGAUAAGAGUUCAAAUCTT against Oxa1l, -0.499 (inactive).
In the case of GGGUAUGGUUUCAUCACUUTT against Boll it was -2.71 (active).
In the case of GGACACACUCUACUUCCCATT against Mrgprg it was -0.196 (inactive).
For the sequence GGUGCUGAGCAUGGUGUUATT against Spag4, the z-score was 3.17 (active).
With GGUGUCCAACAAGCUCAAGTT against F8a the figure was -0.337 (inactive); with GGUGCCAAUCAUUGUUAUGTT against Kcnv1, 1.73 (inactive).
With CCUUUGAGCCAGUUAUUUATT against Slc25a27 the figure was 0.366 (inactive).
With GCUAAGUUAAGCUUAAUACTT against Rbl1 the figure was 3.33 (active); with GGCAUUUGCACAGUUUAUGTT against Upp2, -1.42 (inactive); with GCUCCUACUACUGCUUUGCTT against Crem, 0.979 (inactive).
Consider CGCACAAGUGCUUGAGUUATT against Ccdc151, for which the z-score is 1.03 (inactive).
In the case of GGAAGAAAAGACUUAUCGUTT against Jkamp it was -0.663 (inactive); in that of GGAAGUCCUGGACAUUCAGTT against Nfkbie, 5.66 (active); in that of CCUUGGAGAGAGAAGACAUTT against Rpp38, 0.292 (inactive).
GGUGAAGUCUUACCUAUACTT against Aacs: the z-score is -0.598 (inactive).
With CCACAAGUUCCACACUCCATT against Olfr1163 the figure was 0.42 (inactive); with GCAAACUCGGACUUUCAAATT against Lamtor3, 0.443 (inactive).
Consider GGUAUUGAAAUGGAAAAGGTT against D6Wsu163e, for which the z-score was -1.2 (inactive).

Source of the values: PubChem BioAssay AID1508600 (Functional Genomics Laboratory (NCATS/FGL), 2020).
